TLR4 MyD88 comp: TLR4-MyD88 interaction inhibition in cells; HeLa CL3-4 TLR4/MyD88 BLA complementation, FRET ratio; inhibition, % at 8.4 µM; 200,000 compounds, 0.18% hits; AID 861; in the data active = inhibition above about 25%;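 also: 0% = vehicle and 100% = reference inhibitor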
CRFBP-R2 block: blocks CRF-induced signaling of the CRF-BP/CRF-R2 complex. HEK293 CRF-R2/CRF-BP, CRF-induced calcium fluorescence. inhibition, % at 11.8 µM. 350,000 compounds, 0.59% hits;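 active = inhibition of the ligand-induced calcium signal above about 50% at the single tested concentration, limit read from the data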
HTR2A ag: activates the mouse 5-HT2A serotonin receptor; activation, % at 7.6 µM; 360,000 compounds, 0.66% hits; CHO-K1 mHTR2A beta-arrestin complementation, luminescence; percent of 30 µM serotonin response;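 active = activation above a run cutoff, the mean activation of all tested compounds plus 3 SD, cut at about 14% in these data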;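 also: 0% = plate median of compound wells and 100% = 30 µM serotonin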
TLR9-MyD88 block: blocks human TLR9 binding to MyD88 | CHO BLA complementation TLR9-MyD88, CCF4 FRET ratio | inhibition, % at 4.98 µM | 340,000 compounds, 0.21% hits;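 active = inhibition above the mean over all tested compounds plus 3 SD, cut at about 21% in these data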;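 also: 0% = DMSO only wells and 100% = clavulanate BLA inhibitor control wells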
NOD2 RIPK2 PPI: blocks binding of human NOD2 to RIPK2. inhibition, % at 4.98 µM. 360,000 compounds, 0.38% hits. CHO BLA complementation NOD2-RIPK2, CCF4 ratio; in the data active = inhibition above about 21%;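 also: 0% = vehicle only and 100% = reference blocker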
ABHD5-PLIN5 inh: ABHD5-PLIN5 protein interaction inhibition; Q00G26+Q8WTS1; Split G. princeps luciferase complementation, luminescence, 4 h; inhibition, % at 4 µM; 360,000 compounds, 0.78% hits;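 active = inhibition above the mean inhibition across every tested compound plus 3 SD, cut at about 22% in these data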;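 also: 0% = DMSO only wells and the 100% control is not disclosed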
OPRM1 ag: counter-screen for mouse HTR2A agonists: human mu opioid receptor agonists | shares compounds with HTR2A ag | U2OS OPRM1 beta-arrestin PathHunter, luminescence; DMSO 0%, DAMGO 9.3 µM 100% | activation, % at 9.3 µM | 2,300 compounds, 5.3% hits | AID 624380;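 active = mean activation above the mean of DMSO-only wells plus 3 SD, cut at about 0.5% in these data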
Target sequence (P35372 whole entry, looked up): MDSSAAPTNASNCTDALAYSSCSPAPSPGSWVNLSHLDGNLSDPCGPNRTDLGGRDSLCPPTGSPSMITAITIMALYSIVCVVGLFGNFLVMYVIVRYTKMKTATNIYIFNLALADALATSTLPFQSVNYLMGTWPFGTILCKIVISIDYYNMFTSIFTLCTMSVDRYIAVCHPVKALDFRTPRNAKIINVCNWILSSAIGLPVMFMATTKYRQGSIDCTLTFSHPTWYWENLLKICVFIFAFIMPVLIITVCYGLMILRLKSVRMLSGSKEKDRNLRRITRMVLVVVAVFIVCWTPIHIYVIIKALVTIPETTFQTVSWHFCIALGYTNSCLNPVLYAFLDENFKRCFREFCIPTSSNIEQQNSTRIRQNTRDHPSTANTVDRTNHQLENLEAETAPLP
HTR2A ag conf: mouse HTR2A agonism confirmed; CHO-K1 PathHunter beta-arrestin recruitment, luminescence; DMSO 0%, 30 µM serotonin 100%; shares compounds with HTR2A ag; AID 624381; activation, % at 7.6 µM; 2,300 compounds, 19% hits;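 active = mean activation across triplicates above the hit threshold derived in the original primary screen, cut at about 15% in these data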
The depositor's hits bear a star; nt = not tested or not shown. Hits are enriched below; roughly 2.4% of the tested compounds scored in any of these assays.

SMILES	TLR4 MyD88 comp	CRFBP-R2 block	HTR2A ag	TLR9-MyD88 block	NOD2 RIPK2 PPI	ABHD5-PLIN5 inh	OPRM1 ag	HTR2A ag conf
CC(C)[C@H](NC(=O)C1CC(=O)N(c2ccc3c(c2)OCCO3)C1)C(=O)NC1CCCC1 (stereo not given in full)	nt	-3	22*	-3	1	1	-1	-3
Cc1ccc(CN2CCN(c3ncccn3)CC2)o1	0	0	30*	-9	-3	2	-1	60*
Cc1ccccc1NC(=O)C1C(=O)Nc2ccccc2C(=O)N1Cc1ccccc1 (stereo not given)	nt	nt	11	nt	-1	-9	nt	nt
CSc1nc(SCC(=O)NCc2ccco2)c2c3c(sc2n1)COC(C)(C)C3	-4	8	19*	-3	2	12	-1	2
O=C(NCc1ccc(Cl)cc1)N1CCN(Cc2ccccc2)CC1	nt	12	35*	0	-4	6	0	6
COC(=O)C1CCN(CC(=O)Nc2ccc3c(c2)OCCO3)CC1	nt	13	32*	-6	-16	7	-1	42*
CCCCCCCCN1C(=O)[C@H](CC(=O)N2CCSCC2)C[C@@]2(C(=O)OC)CC(C)(C)CC=C12	nt	nt	-1	nt	-7	-4	nt	nt
Cc1cc2oc(=O)cc(CN3CCCCCCC3)c2cc1Cl	nt	nt	-2	nt	-4	-4	nt	nt
Cc1nc2ccccc2n1C(c1cccnc1)c1nc2ccccc2[nH]1 (stereo not given)	nt	nt	14	nt	-6	6	nt	nt
Cn1nc(C(=O)NNC(=O)c2ccccc2F)c2ccccc2c1=O	nt	1	-4	3	0	-3	nt	nt
CCC(C(=O)NC(C)(C)C)N(Cc1ccc(OC)cc1)C(=O)c1snc(C(N)=O)c1N (stereo not given)	nt	-6	-3	-5	-5	-2	nt	nt
O=C(NC(=O)N1CCN(c2cccc(Cl)c2)CC1)c1ccccc1	7	-3	15*	-4	-7	-7	0	4
COc1ccc(C(c2nnnn2Cc2ccccc2)N2CCN(c3nc4ccccc4s3)CC2)cc1 (stereo not given)	0	-12	-2	-14	10	16	nt	nt
C[C@@H]1CN([C@H](C)CO)S(=O)(=O)c2ccc(C#Cc3ccccc3F)cc2O[C@H]1CN(C)C(=O)c1ccc2c(c1)OCO2	nt	5	20*	-15	5	8	0	32*
CCC(c1nnnn1-c1c(C)cccc1C)N1CCN(C/C=C/c2ccccc2)CC1 (stereo not given)	nt	nt	27*	nt	-4	3	0	78*
COC(=O)C(C)n1nnc2sc(-c3ccccc3)cc2c1=O (stereo not given)	7	22	16*	-11	-3	0	0	0
CCc1nnc(NC(=O)CCC(=O)Nc2ccccc2)s1	-1	16	1	5	-6	2	nt	nt
Cc1ccc(N(C)S(=O)(=O)c2csc(C(N)=O)c2)cc1C	nt	-6	15*	2	-3	4	0	2
COc1ccc(C)c2sc(NC(=O)C3=COCCO3)nc12	-10	nt	3	0	-23	-4	nt	nt
C#CCN(C[C@@H]1[C@@H](OC(=O)NCc2ccco2)[C@@H](OC(=O)NCc2ccco2)CN(C(=O)OC(C)C)N1C(=O)OC(C)C)S(=O)(=O)c1ccc(C)cc1	nt	28	-1	-22	-9	9	nt	nt
COc1ccc(NC(=O)C2CCN(S(=O)(=O)c3cccc4cccnc34)CC2)cc1OC	3	nt	17*	2	-8	5	0	-3
CN(C)c1ccc(C(C(=O)NCc2ccccc2)N(Cc2ccco2)C(=O)c2snc(C(N)=O)c2N)cc1 (stereo not given)	nt	15	16*	-6	-1	-2	-1	3
CCCn1nc(C(=O)Nc2ccc3nc(N4CCOCC4)sc3c2)ccc1=O	nt	17	21*	0	-4	8	0	0
COc1ccc(CN(C)c2ncnc(N)n2)cc1	11	9	19*	7	-16	3	-1	-3
O=C1[C@@H](c2ccccc2)CC[C@@H]2C=CC[C@H]3CCN1[C@@H]32	nt	nt	-1	nt	-8	-2	nt	nt
SMILES	TLR4 MyD88 comp	CRFBP-R2 block	HTR2A ag	TLR9-MyD88 block	NOD2 RIPK2 PPI	ABHD5-PLIN5 inh	OPRM1 ag	HTR2A ag conf
OC(COCC1COc2ccccc2O1)CN1CCN(c2ccccc2F)CC1 (stereo not given)	-5	-4	15*	-1	-6	1	0	36*
CC(C)CC(=O)N1CCN(Cc2ccc3c(c2)OCO3)CC1	2	3	19*	-11	-8	0	0.6*	36*
O=C(CSc1nc2ccc(Nc3nc(N4CCOCC4)nc(N4CCOCC4)n3)cc2s1)Nc1ccccc1F	nt	6	16*	-8	-5	1	0	-2
CC(=C1SC(=S)NC1=O)c1ccccc1	nt	33	4	-2	4	-11	nt	nt
O=S(=O)(NC1=NCCCCC1)c1ccc(F)cc1F	nt	7	3	-1	5	-1	nt	nt
CCCCCc1cc(=O)oc2c(C(CCN3CCN(c4ccccc4)CC3)c3ccc4c(c3)OCO4)c(OC)cc(OC)c12 (stereo not given)	nt	4	22*	4	-1	-2	-1	49*
Cc1ccc(C(=O)N2CCN(c3ncnc4c(C)csc34)CC2)cc1	nt	-9	6	10	-3	2	nt	nt
COc1ccc(NC(=O)N2CCCC(C(=O)Nc3cccc(C)c3C)C2)cc1 (stereo not given)	nt	-5	16*	6	0	-5	0	-4
CCC(c1nnnn1-c1ccc2c(c1)OCCO2)N1CCN(c2ccc(C)cc2)CC1 (stereo not given)	nt	nt	-3	nt	-10	-7	nt	nt
CCC(C)(C)NC(=O)CN(C(=O)C(=O)Nc1ccc2c(c1)OCCO2)N1CCOCC1	nt	-8	16*	4	-7	0	-1	-1
COC(=O)C[C@@H]1CC[C@@H](NC(=O)C2CCC2)[C@@H](CO)O1	nt	nt	-2	nt	-30	6	nt	nt
CCOC(=O)C1=CCC(c2ccccc2)N(S(=O)(=O)c2ccc(C)cc2)[C@H]1CC (stereo not given in full)	nt	nt	-9	nt	-1	-5	nt	nt
CCOC(=O)C(=CNc1ncccc1C)C(=O)OCC	5	14	23*	2	-7	-3	-1	1
CCn1c(C)nc2cc(C#N)ccc21	-2	-4	-1	10	0	-1	nt	nt
Cc1cc(O)c2c(CN3CCN(Cc4ccccc4)CC3)cc(=O)oc2c1	nt	-11	20*	11	-5	1	0	18*
CC(=NNc1nc2ccccc2s1)c1ncccn1	nt	4	-5	20	9	-2	nt	nt

Compound activity from PubChem.
